# According to PubChem BioAssay (NCATS):
# Inconclusive results are not listed. A call without a number means that no potency is given here. Activity calls are given as the source filed them. Calls come from the whole dose curve; as a rule, active = well fitted curve in the direction sought with a large enough effect; inconclusive = small, poorly fitted or top-dose-only effect, or another doubt; inactive = no such curve, though single readings can be large; an effect the other way counts as inactive or inconclusive. Bridge positions count the residues as written; N and C are the ends. Square brackets hold non-standard residues; d marks the D form. Peptide text beside a SMILES is read from it. * marks the point of attachment. ξ: configuration not given here. ξDab(CH2SO3H) = NC(CCNCS(=O)(=O)O)C(=O)O; Heptanoyl(6-Me) = CC(C)CCCCC(=O)*; Orn = NCCC[CH](N)C(=O)O; Dab = NCC[CH](N)C(=O)O
# How the values were obtained:
# [1] = S16 Schwann cell PMP22 intronic element firefly luciferase assay (AID 624032); note: nearly all actives have a fitted effect of over 30% in size
# In short: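 Luciferase reporter of PMP22 intronic-element expression in stably transfected S16 rat Schwann cells, read by ONE-Glo luminescence after 24 h compound exposure at 37 C. Activity scaled between DMSO (0%) and positive-control PTC124; concentration-effect curves quality-classified.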
# [2] = system: 3D7; test: qHTS profiling for inhibitors of Plasmodium falciparum proliferation (AID 504749); note: nearly all actives have a fitted effect of over 60% in size; conditions: P. falciparum in erythrocytes, SYBR Green DNA, 72 h; series mostly up to 28.7 µM
# In short: (§1)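 Three-day growth assay of blood-stage parasites in erythrocytes (0.3% parasitemia, 2.5% hematocrit) at 37 C, 5% CO2, quantified by SYBR Green DNA staining after overnight detergent lysis.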
# [3] = system: AS120; test: as above; conditions: P. falciparum in erythrocytes, SYBR Green DNA, 72 h; series mostly up to 28.7 µM
# In short: as §1
# [4] = system: ATS95; test: as above; conditions: P. falciparum in erythrocytes, SYBR Green DNA, 72 h; series mostly up to 28.7 µM
# In short: as §1
# [5] = system: C2A; test: as above; conditions: P. falciparum in erythrocytes, SYBR Green DNA, 72 h; series mostly up to 28.7 µM
# In short: as §1
# [6] = system: CP211; test: as above; conditions: P. falciparum in erythrocytes, SYBR Green DNA, 72 h; series mostly up to 28.7 µM
# In short: as §1
# [7] = system: CP247; test: as above; conditions: P. falciparum in erythrocytes, SYBR Green DNA, 72 h; series mostly up to 28.7 µM
# In short: as §1
# [8] = system: CP250; test: as above; conditions: P. falciparum in erythrocytes, SYBR Green DNA, 72 h; series mostly up to 28.7 µM
# In short: as §1
# [9] = system: CP256; test: as above; conditions: P. falciparum in erythrocytes, SYBR Green DNA, 72 h; series mostly up to 28.7 µM
# In short: as §1
# [10] = system: CP262; test: as above; conditions: P. falciparum in erythrocytes, SYBR Green DNA, 72 h; series mostly up to 28.7 µM
# In short: as §1
# [11] = system: CP297; test: as above; conditions: P. falciparum in erythrocytes, SYBR Green DNA, 72 h; series mostly up to 28.7 µM
# In short: as §1
# [12] = system: Dd2; test: as above; conditions: P. falciparum in erythrocytes, SYBR Green DNA, 72 h; series mostly up to 28.7 µM
# In short: as §1
# [13] = system: ECU; test: as above; conditions: P. falciparum in erythrocytes, SYBR Green DNA, 72 h; series mostly up to 28.7 µM
# In short: as §1
# [14] = system: GB4; test: as above; conditions: P. falciparum in erythrocytes, SYBR Green DNA, 72 h; series mostly up to 28.7 µM
# In short: as §1
# [15] = system: N140; test: as above; conditions: P. falciparum in erythrocytes, SYBR Green DNA, 72 h; series mostly up to 28.7 µM
# In short: as §1
# [16] = system: P93_24; test: as above; conditions: P. falciparum in erythrocytes, SYBR Green DNA, 72 h; series mostly up to 28.7 µM
# In short: as §1
# [17] = system: PAD; test: as above; conditions: P. falciparum in erythrocytes, SYBR Green DNA, 72 h; series mostly up to 28.7 µM
# In short: as §1
# [18] = system: SC27B; test: as above; conditions: P. falciparum in erythrocytes, SYBR Green DNA, 72 h; series mostly up to 28.7 µM
# In short: as §1
# [19] = system: TAB113; test: as above; conditions: P. falciparum in erythrocytes, SYBR Green DNA, 72 h; series mostly up to 28.7 µM
# In short: as §1
# [20] = system: TAB165; test: as above; conditions: P. falciparum in erythrocytes, SYBR Green DNA, 72 h; series mostly up to 28.7 µM
# In short: as §1
# Potency is the fitted concentration of half-maximal effect.
Structure (SMILES),Potency [1],Potency [2],Potency [3],Potency [4],Potency [5],Potency [6],Potency [7],Potency [8],Potency [9],Potency [10],Potency [11],Potency [12],Potency [13],Potency [14],Potency [15],Potency [16],Potency [17],Potency [18],Potency [19],Potency [20]
CC(C)C[C@H](NC(=O)[C@@H](Cc1c[nH]c2ccccc12)NC(=O)[C@@H](Cc1ccc(O)cc1)NC(=O)[C@@H](CO)NC(=O)[C@@H](Cc1c[nH]c2ccccc12)NC(=O)C(Cc1cnc[nH]1)NC(=O)C1CCC(=O)N1)C(=O)N[C@@H](CCCN=C(N)N)C(=O)N1CCC[C@@H]1C(=O)NCC(N)=O (stereo partly specified),inactive,inactive,inactive,inactive,inactive,inactive,inactive,inactive,inactive,inactive,inactive,inactive,inactive,inactive,inactive,inactive,inactive,inactive,inactive,inactive
Cn1cc(O)nc1NC(=O)Nc1cccc(Cl)c1,inactive,inactive,inactive,inactive,inactive,inactive,inactive,–,–,–,inactive,inactive,inactive,–,inactive,inactive,inactive,inactive,inactive,inactive
CC(C)CC(NC(=O)C(COC(C)(C)C)NC(=O)C(Cc1ccc(O)cc1)NC(=O)C(CO)NC(=O)C(Cc1c[nH]c2ccccc12)NC(=O)C(Cc1cnc[nH]1)NC(=O)C1CCC(=O)N1)C(=O)NC(CCCN=C(N)N)C(=O)N1CCCC1C(=O)NNC(N)=O (stereo unspecified),inactive,inactive,inactive,inactive,inactive,inactive,inactive,inactive,inactive,inactive,inactive,inactive,inactive,inactive,inactive,inactive,inactive,inactive,–,inactive
CCC(C)C1NC(=O)C(Cc2ccc(O)cc2)NC(=O)C(N)CSSCC(C(=O)N2CCCC2C(=O)NC(CC(C)C)C(=O)NCC(N)=O)NC(=O)C(CC(N)=O)NC(=O)C(CCC(N)=O)NC1=O (stereo unspecified),inactive,inactive,inactive,inactive,inactive,inactive,–,inactive,inactive,inactive,inactive,inactive,inactive,inactive,inactive,inactive,inactive,inactive,inactive,inactive
CCC1NC(=O)C(NC(=O)c2ncccc2O)C(C)OC(=O)C(c2ccccc2)NC(=O)C2CC(=O)CCN2C(=O)C(Cc2ccccc2)N(C)C(=O)C2CCCN2C1=O (stereo unspecified),inactive,inactive,–,inactive,inactive,inactive,inactive,inactive,inactive,inactive,inactive,–,–,–,–,–,–,inactive,inactive,–
O=C(OCC1OC(OC(=O)c2cc(O)c(O)c(OC(=O)c3cc(O)c(O)c(O)c3)c2)[C@@H](OC(=O)c2cc(O)c(O)c(OC(=O)c3cc(O)c(O)c(O)c3)c2)C(OC(=O)c2cc(O)c(O)c(OC(=O)c3cc(O)c(O)c(O)c3)c2)C1OC(=O)c1cc(O)c(O)c(OC(=O)c2cc(O)c(O)c(O)c2)c1)c1cc(O)c(O)c(OC(=O)c2cc(O)c(O)c(O)c2)c1 (stereo partly specified),–,2000 nM (active),2510 nM (active),2820 nM (active),2820 nM (active),4780 nM (active),2820 nM (active),2240 nM (active),3550 nM (active),4260 nM (active),3790 nM (active),2240 nM (active),2240 nM (active),3380 nM (active),2240 nM (active),2510 nM (active),3550 nM (active),3160 nM (active),2240 nM (active),2000 nM (active)
CC(C)CC1NC(=O)C(CCCN)NC(=O)C(C(C)C)NC(=O)C2CCCN2C(=O)C(Cc2ccccc2)NC(=O)C(CC(C)C)NC(=O)C(CCCN)NC(=O)C(C(C)C)NC(=O)C2CCCN2C(=O)C(Cc2ccccc2)NC1=O (stereo unspecified) (cyclo(FPV[Orn]LFPV[Orn]L); configuration not given here),642 nM (active),–,2.8 nM (active),0.9 nM (active),2.5 nM (active),1.3 nM (active),2.8 nM (active),2 nM (active),4 nM (active),–,1.2 nM (active),1.1 nM (active),3.2 nM (active),0.5 nM (active),1.3 nM (active),2 nM (active),0.8 nM (active),6.3 nM (active),2.2 nM (active),1.3 nM (active)
CCC(C)C1NC(=O)C(CCNCS(=O)(=O)O)NC(=O)C(NC(=O)C(CCNCS(=O)(=O)O)NC(=O)C(NC(=O)C(CCNCS(=O)(=O)O)NC(=O)CCCCC(C)C)C(C)O)CCNC(=O)C(C(C)O)NC(=O)C(CCNCS(=O)(=O)O)NC(=O)C(CCNCS(=O)(=O)O)NC(=O)C(C(C)CC)NC1=O (stereo unspecified) ({Heptanoyl(6-Me)}-[ξDab(CH2SO3H)]T[ξDab(CH2SO3H)][Dab][ξDab(CH2SO3H)]II[ξDab(CH2SO3H)][ξDab(CH2SO3H)]T; lactam 4-C; configuration not given here),inactive,inactive,inactive,inactive,inactive,inactive,inactive,–,–,inactive,inactive,inactive,inactive,inactive,inactive,inactive,inactive,inactive,inactive,inactive
